According to PubChem BioAssay (NCI):
This is part of a sample that, as a whole, favours compounds with a hit. Of some 83,000 tested, about 20% had one in any assay.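 Cells were grown in 96-well plates and exposed to the test compound at a single concentration for 48 hours; results are reported as percent growth, with values below 10 considered active.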 Values without a mark were called inactive. The source made the active and inactive calls.

Experiments:
Experiment in all cases: NCI-60 one-dose screen, 48 h (100 = growth as untreated, 0 = no growth, -100 = all killed)
Settings in all cases: 10 µM unless noted
NCI-H226 lung = test system: NCI-H226 lung
NCI-H322M lung = test system: NCI-H322M lung
HOP-62 NSCLC = test system: HOP-62 NSCLC
NCI-H460 lung = test system: NCI-H460 lung
HOP-92 NSCLC = test system: HOP-92 NSCLC
NCI-H522 lung = test system: NCI-H522 lung
A549/ATCC NSCLC = test system: A549/ATCC NSCLC
786-0 renal = test system: 786-0 renal
COLO 205 colon = test system: COLO 205 colon

Compound	growth (NCI-H226 lung)	growth (NCI-H322M lung)	growth (HOP-62 NSCLC)	growth (NCI-H460 lung)	growth (HOP-92 NSCLC)	growth (NCI-H522 lung)	growth (A549/ATCC NSCLC)	growth (786-0 renal)	growth (COLO 205 colon)
CCCn1nc(C(=O)N(C)Cc2ccccc2)c2c1CCC(N1CCc3ccccc31)C2 (stereo not drawn)	97.9%	101%	103%	112%	90.7%	86.5%	93%	95.2%	117%
COc1cc(-c2nc3sccn3c2-c2ccnc(NCCNS(=O)(=O)c3ccc(Cl)cc3)n2)ccc1F		70.4%	34.7%	42.2%	78.8%	1.16% (active)	30%	61.8%	33.8%
CC1=C(CCC(C)NCc2ccc(OCCCN3CCCCC3)cc2)C(C)(C)CCC1 (stereo not drawn)	-32.7% (active)	-40.5% (active)	-67.6% (active)	-77% (active)	-83% (active)	-79.4% (active)	-64.2% (active)	-85.6% (active)	-70.9% (active)
CCN1C(=O)N(CC)C2C1NN=c1s/c(=C\c3ccc(C(F)(F)F)cc3)c(=O)n12 (stereo not drawn)	60.8%	45.2%	39.1%	2.84% (active)	34.8%	-10.5% (active)	5.31% (active)	24.9%	-6.59% (active)
CCOC(=O)c1cc(C(=O)c2cc(OC)c(OC)c(OC)c2)n2ccccc12	34.5%	49.7%	28.3%	14.2%	54.1%	26%	25.7%	35.5%	-31.8% (active)
COc1cc(OC)cc(-c2ccc(-c3ccc(C(=N)N)o3)o2)c1	84.8%	71.2%	81.4%	6.91% (active)	69.2%	57.6%	47.1%	69%	-61.5% (active)
